High-throughput results (PubChem BioAssay)
Shown are actives, neighbours in structure and some others; about 7.4% of the full set was active somewhere.
NPC1 prom act: qHTS Assay for NPC1 Promoter Activators; Huh7 NPC1 promoter luciferase reporter, 24 h; Potency, µM (top dose mostly 9.22 µM), inactives show at the top dose activation, hits mostly activators; 320,000 compounds, 2.4% hits; also: % of control where 0% means no effect; nearly all actives have a fitted effect of over 60% in size
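Readout is luciferase luminescence, reflecting NPC1 promoter activation in stably transfected Huh7 cells after 24 h compound exposure at 37 °C in reduced-serum medium with 10% FBS.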
FLuc modulator: qHTS profiling assay for firefly luciferase inhibitor/activator using purifed enzyme and Km concentrations of substrates (counterscreen for miR-21 project) | 360,000 compounds, 6.9% hits | purified FLuc, Km substrates, luminescence inhibition | Potency, µM (titrated, usually from 57.5 µM), for the others: at the top dose activity change, negative = inhibition, most hits filed as inhibitors;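 also: plate controls were vehicle for no effect and reference inhibitor for full effect; nearly all actives have a fitted effect of over 55% in size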
Target sequence (P08659 whole entry, looked up): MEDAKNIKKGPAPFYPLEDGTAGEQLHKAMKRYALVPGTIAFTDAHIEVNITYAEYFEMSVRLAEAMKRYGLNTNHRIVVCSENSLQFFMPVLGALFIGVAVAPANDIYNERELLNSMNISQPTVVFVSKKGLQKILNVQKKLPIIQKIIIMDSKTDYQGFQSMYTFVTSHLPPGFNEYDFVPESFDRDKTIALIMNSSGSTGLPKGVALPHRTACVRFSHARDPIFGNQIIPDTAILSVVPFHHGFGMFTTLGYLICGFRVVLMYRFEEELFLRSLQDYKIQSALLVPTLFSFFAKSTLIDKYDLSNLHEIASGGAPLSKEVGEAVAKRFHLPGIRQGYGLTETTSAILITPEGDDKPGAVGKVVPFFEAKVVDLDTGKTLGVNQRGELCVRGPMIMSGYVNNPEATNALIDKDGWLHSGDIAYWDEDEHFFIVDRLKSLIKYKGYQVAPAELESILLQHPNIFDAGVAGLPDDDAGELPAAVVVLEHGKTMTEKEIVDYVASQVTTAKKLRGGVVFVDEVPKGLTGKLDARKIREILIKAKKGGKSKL
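Biochemical qHTS of compounds, final roughly 60 µM downward over six points, against 10 nM purified firefly luciferase using Km concentrations of substrates (10 uM D-luciferin, 10 uM ATP) in Tris acetate pH 7.5 buffer; luminescence output.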
KinaseGlo FLuc: Counterscreen for Luciferase (Kinase-Glo TM) Inhibition; Luciferin 4-monooxygenase (Photuris pensylvanica), Q27757; Kinase-Glo luciferase, ATP luminescence, 8 min; Potency, µM (doses to about 38.3 µM), inactives show top-dose activity change, negative = inhibition, actives largely listed as inhibitors; 200,000 compounds, 0.28% hits; also: % is scaled to controls: 0 for no effect and ±100 for the full control effect; nearly all actives have a fitted effect of over 60% in size
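Kinase-Glo luciferase light output from ATP and luciferin was measured with 10 uM ATP, within the enzyme's linear range. Buffer: 50 mM imidazole pH 7.2, 50 mM KCl, 7 mM MgCl2, 0.01% Tween 20, 0.05% BSA; luminescence read after 8 min at ambient temperature.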
Rab9 prom act: qHTS Assay for Rab9 Promoter Activators; 320,000 compounds, 2.8% hits; Potency, µM (titrated, usually from 9.22 µM), without a hit: top-dose activation, negative = inhibition, hits mostly activators; Huh7 Rab9 promoter-luciferase reporter, luminescence, 24 h; also: % of control where 0% means no effect; nearly all actives have a fitted effect of over 60% in size
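Measured in stably transfected Huh7 cells bearing a Rab9 promoter–luciferase construct: 24 h compound treatment at 37 °C, followed by luminescence detection.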
ELG1 genotox: qHTS screen for small molecules that induce genotoxicity in human embryonic kidney (HEK293T) cells expressing luciferase-tagged ELG1; HEK293T ELG1-luciferase reporter, luminescence, 16 h; Potency, µM (series often up to 46 µM), without a hit: at the top dose activity change, positive = activation, actives largely listed as activators; 330,000 compounds, 1.3% hits; also: % of control where 0% means no effect; nearly all actives have a fitted effect of over 60% in size
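Screening used a luciferase reporter fused to human ELG1 in HEK293T cells. Luminescence was read on a CCD plate imager after 16 hr exposure and 30 min ONE-Glo incubation.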
SMN2 splice up: qHTS Assay for Enhancers of SMN2 Splice Variant Expression | HEK293 SMN2-luciferase splicing reporter, luminescence, 30-36 h | Potency, µM (top dose mostly 46.1 µM), for the others: at the top dose activity change, positive = activation, actives largely listed as activators | 210,000 compounds, 2.8% hits; also: % of control where 0% means no effect; nearly all actives have a fitted effect of over 55% in size
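HEK293 cells carry an SMN2 […]–luciferase reporter in which exon 7 inclusion puts luciferase in frame. Cells were plated 10-12 h before compound addition, then incubated 30-36 h at 37C. ONE-Glo luminescence was read; sodium butyrate at 4.5 mM final served as control.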
* marks the source's active call; other numbers are inactive results; ? = inconclusive; / = no result shown; [ ] = remark or other dose. Calls follow the shape of the dose curve; as a rule, active = well fitted curve in the direction sought with a large enough effect; inconclusive = small, poorly fitted or top-dose-only effect, or another doubt; inactive = no such curve, though single readings can be large; an effect the other way counts as inactive or inconclusive. Potency is read from the fitted curve at half-maximal effect.

SMILES	NPC1 prom act	FLuc modulator	KinaseGlo FLuc	Rab9 prom act	ELG1 genotox	SMN2 splice up
Cc1cc(C=C2C(=O)c3ccccc3C2=O)c(C)n1C	1.3%	3.01µM*	-4.4%	0.2%	?	?
COc1cc(NC(=O)C2CCN(S(=O)(=O)c3ccc4c(c3)CCCC(=O)N4)CC2)cc(OC)c1	/	-8.6%	/	/	/	/
O=C(c1ccco1)n1nc(-c2ccccc2)nc1NCc1ccc(Cl)cc1	/	-0.2%	/	/	/	-2.9%
COc1cc(N=Nc2cccc(S(N)(=O)=O)c2)c2ccccc2c1N	10.2%	19µM*	-1.9%[7.66 µM]	-3.0%	?	?
CSc1nc2ncc(C#N)cn2n1	4.2%	-1.3%	1.2%	-1.0%	-3.4%	7.6%
O=C(CNc1ccc(F)cc1)c1ccccc1	2.9%	15.1µM*	-26.7%	0.4%	?	19.5%
Oc1cccc(NC(=S)N=Nc2c(O)[nH]c3ccccc23)c1	16.0%	19µM*	/	22.4%	?	/
Cc1ccc(C)c(CSc2nnc3[nH]c(=O)cc(C)n23)c1	/	-1.2%	/	/	/	/
CC1=C(C(=O)Nc2cccnc2)C(c2ccc(F)cc2)n2nc(SCc3ccccc3)nc2N1 (configuration not stated)	/	1.5%	/	/	/	7.8%
O=C(Nc1ccc(CSc2ccccc2)cc1)c1ccccc1	13.9%	4.0%	-13.6%	20.5%	2.6%	13.9%
COc1ccc(C(=O)Nn2c(SCC(=O)NCc3ccco3)nc3ccccc3c2=O)cc1	0.316µM*	0.213µM*	-28.2%	0.0891µM*	?	?
COc1cc(OC)c(OC)cc1/C=N/NC(=O)c1ccc2nc[nH]c2c1	-1.4%	10.7µM*	/	4.4%	-3.2%	/
Cc1ccc2nc(NC(=O)CCNS(=O)(=O)c3cccs3)sc2c1	16.8%	12µM*	2.0%	22.0%	-3.6%	-0.8%
CN(C)CCNc1oc(-c2ccc(COc3ccc(Cl)cc3)o2)nc1C#N	/	4.3%	/	/	/	/
COc1cccc(C(=O)NCc2cn3ccccc3n2)c1	/	-9.9%	/	/	/	/
CCN1C(=O)C2(c3ccccc31)c1c(oc3ccccc3c1=O)C(=O)N2CCOC (configuration not stated)	/	-0.4%	/	/	/	0.1%
O=C(O)c1ccccc1C(=O)Nc1ccc(-c2csc(-c3ccccc3)n2)cc1	5.3%	16.9µM*	6.6%	20.2%	?	71.8%
CCOc1cc(/C=C(\C#N)C(=O)Nc2ccccn2)ccc1O	-7.3%	16.9µM*	/	0.5%	9.1%	/
O=C1COc2ccc(-c3cc(-c4ccccc4)c4c(n3)-c3cc(Cl)ccc3OC4)cc2N1	/	3.4%	/	/	/	0.8%
O=C1Nc2ccccc2/C1=C/c1cnc(-c2ccccc2)[nH]1	2.82µM*	?	/	3.98µM*	?	/
COc1cc2c(cc1NC(=O)CCC(=O)O)oc1ccccc12	-1.0%	?	/	-7.5%	7.1%	/
Cc1ccc2cc3cc(C(=O)N(C)c4ccccc4C)oc3nc2c1	/	6.75µM*	/	/	/	15.8µM*
O=C(O)CCC(=O)Nc1ccccc1C(=O)NCCc1ccccc1	?	19µM*	-2.1%	?	?	?
COc1ccc(NC(=O)c2cc3ccc(O)cc3o/c2=N\O)cc1	?	0.269µM*	/	28.2%	?	/
O=C(Nc1ccc2oc(-c3cccc(F)c3)nc2c1)c1ccccc1F	?	-13.6%	-0.5%	?	20.6µM*	-2.9%
SMILES	NPC1 prom act	FLuc modulator	KinaseGlo FLuc	Rab9 prom act	ELG1 genotox	SMN2 splice up
Cc1cc(/C=N/NC(=O)C(O)(c2ccccc2)c2ccccc2)c(C)n1-c1cccc(C(=O)O)c1	-0.1%	-6.9%	/	0.7%	-1.2%	/
Nc1c(NCc2ccccc2F)c(=O)[nH]c(=O)n1Cc1ccccc1	2.0%	21.3µM*	7.4%	-5.9%	2.3%	-15.6%
Cc1ccc2nc(-c3ccc(SCC(=O)Nc4nc(C)cs4)nc3)[nH]c2c1	3.55µM*	0.536µM*	-4.8%	2.82µM*	?	6.31µM*
COc1cc(NC(=O)O[C@@H]2C(=O)c3cc(Br)ccc3O[C@H]2c2ccc3c(c2)OCO3)cc(OC)c1OC	/	/	-1.3%	/	/	1.0%
CN(C)c1ccc(/C=C(\C#N)c2nc(-c3ccc(Cl)c(Cl)c3)cs2)cc1	/	3.9%	/	/	/	7.1%
O=[N+]([O-])c1ccccc1/C=C/c1ccc2ccccc2n1	3.55µM*	2.13µM*	/	3.98µM*	?	/
O=C(CSc1nnc2ccccn12)N1CCc2ccccc21	2.82µM*	13.5µM*	-0.3%	3.16µM*	?	12.6µM*
COc1ccc(-c2cc(C(=O)N3CCN(c4ccccn4)CC3)c3ccccc3n2)cc1	?	0.675µM*	/	2.82µM*	-1.0%	/
c1ccc2c(c1)-c1nc3ccccc3cc1[C@H]2N1CCOCC1	/	/	1.1%[7.66 µM]	/	/	-14.4%[9.22 µM]
O=C(Nc1ccc(N2CCCC2)c(Cl)c1)c1ccc(Br)o1	3.55µM*	5.36µM*	-7.1%	2.82µM*	?	11.2µM*
CCc1ccc(-n2nc3ccc(NC(=O)c4ccc5c(c4)OCO5)cc3n2)cc1	0.3%	3.7%	2.1%	-1.3%	11.9%	-14.3%
COc1ccc(-c2cc(C(=O)c3c(N)n(C)c(=O)n(C)c3=O)c3ccccc3n2)cc1OC	9.1%	9.53µM*	-10.3%	24.3%	?	/
CCc1cc(C(=O)O)c(NC(=O)/C=C/c2ccc(OC)cc2)s1	2.51µM*	12µM*	/	2.82µM*	?	/
COc1cc(/C=C(\C#N)c2nc3ccc(C)cc3[nH]2)cc([N+](=O)[O-])c1O	15.3%	3.79µM*	-0.4%	?	?	?
COc1ccc(-n2cnc3cc(NS(=O)(=O)c4ccccc4)ccc32)cc1	2.6%	?	2.9%	0.0%	3.4%	27.8%
CCNC(=O)c1cnc2sc(N3CCC(C)CC3)nn2c1=O	/	-6.2%	/	/	/	/
Brc1ccc(/C=N/Nc2ccc3ccccc3n2)cc1	3.55µM*	3.01µM*	0.6%	2.51µM*	?	?
CCOc1ccc(-n2cc(-c3ccccc3)c3c(N4CCC(C)CC4)ncnc32)cc1	/	-8.9%	/	/	/	/
O=C(O)[C@@H]1CCCN1Cc1c[nH]c2ccccc12	/	/	-5.4%[7.66 µM]	/	/	-12.1%[9.22 µM]
N#C/C(=C\c1ccccc1)C(=O)Nc1nncs1	-2.1%	19µM*	/	9.4%	0.2%	/
COc1ccccc1C(=O)Nc1ccc(NC(=O)C2CCCCC2)nc1	-2.7%	?	/	7.2%	-0.4%	/
